Data reported in PubChem BioAssay (EPA / NIEHS).
“And” between values parts separate entries of the source, which are not always exact repeats. Equal values may be shown once. Some structures have more than one record in an assay (separate samples or runs), and their calls can disagree. The source made the active and inactive calls. The calls were made as follows: active = hit-call score of the fitted dose curve at least 0.9, where 1 is the maximum; inactive = score below 0.9.

The compounds below were run against Paired box protein Pax-6 (Homo sapiens) (UniProt P26367) (assay: ATG_Pax6_CIS: Attagene CIS-FACTORIAL HepG2 Assay for human Paired Box 6 (PAX6) (AID 2282956)). Settings: HepG2 CIS-FACTORIAL PAX6 reporter transcription, RNA readout; actives raise or lower the signal.
Experimental: ATG_CIS is a cell-based, multiplexed-readout assay that uses HepG2, a human liver cell line, with measurements taken at 24 hours after chemical dosing in a 24-well plate.ATG_Pax6_CIS is one of 52 assay component(s) measured or calculated from the ATG_CIS assay. It is designed to make measurements of mRNA induction, a form of inducible reporter, as detected with fluorescence intensity signals by Reverse transcription polymerase chain reaction (RT-PCR) and Capillary electrophoresis technology.Data from the assay component ATG_Pax6_CIS was analyzed into 1 assay endpoint. This assay endpoint, ATG_Pax6_CIS, was analyzed with bidirectional fitting relative to DMSO as the negative control and baseline of activity. Using a type of inducible reporter, measures of mRNA for gain or loss-of-signal activity can be used to understand the reporter gene at the transcription factor-level as they relate to the gene PAX6. Furthermore, this assay endpoint can be referred to as a primary readout, because this assay has produced multiple assay endpoints where this one serves a reporter gene function. To generalize the intended target to other relatable targets, this assay endpoint is annotated to the dna binding intended target family, where the subfamily is paired box protein.
Human liver HepG2 cells are transiently transfected with multiple reporter transcription units (MRTUs) in 6-well plates using FuGene 6 reagent (Roche; 3 ml FuGene/1 mg DNA). The MRTU constructs are regulated by a cis-regulating element (promoter). […] A major difference between the CIS and TRANS system is that in CIS activities of endogenous TFs are measured, whereas the TRANS assay evaluates changes in activities of exogenous, chimeric NR-Gal4 proteins. […] At the end of 24 hour incubation, total RNA was isolated using TriZol reagent (Invitrogen). The isolated RNA is then reverse-transcribed using oligo(dT) primer and Mo-MLV reverse transcriptase (Invitrogen) with DNAse I (Ambion) treatment for 30 min. The one-tenth of the produced cDNA was amplified by PCR using Taq DNA polymerase (Invitrogen) and two reporter sequence-specific primers. The PCR products were fluorescently labeled by primer extension with 6-arboxyfluorescein (6-FAM) 5'-labeled reporter sequence-specific primer (2 min at 95 C, 20 s at 68 C and 10 min at 72 C) and these products were digested with 5U of HpaI (New England Biolabs) for 2h at 37 C. The fragments were purified using Qiaquick PCR columns (Qiagen), analyzed on an ABI 3130xL genetic analyzer (Applied Biosystems) with peak positions identified by using a set of X-rhodamine (ROX)-labeled MapMarker1000 molecular weight standards (BioVentures). The raw capillary electrophoresis data was processed using Attagraph software (Attagene).

Chain of Paired box protein Pax-6 (Homo sapiens) (P26367 whole entry, looked up): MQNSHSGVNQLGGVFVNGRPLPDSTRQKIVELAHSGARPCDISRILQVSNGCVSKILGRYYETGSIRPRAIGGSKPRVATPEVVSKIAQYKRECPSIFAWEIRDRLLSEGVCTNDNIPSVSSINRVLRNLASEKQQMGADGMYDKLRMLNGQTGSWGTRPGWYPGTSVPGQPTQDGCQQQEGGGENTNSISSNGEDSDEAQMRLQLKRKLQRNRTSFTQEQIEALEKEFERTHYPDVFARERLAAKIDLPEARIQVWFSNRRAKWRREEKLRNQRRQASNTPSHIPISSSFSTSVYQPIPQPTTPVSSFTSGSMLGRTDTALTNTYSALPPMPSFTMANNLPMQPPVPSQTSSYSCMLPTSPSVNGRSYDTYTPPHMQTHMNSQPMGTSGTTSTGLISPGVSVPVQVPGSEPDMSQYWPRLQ

Question: How did the outcome turn out when `O=C(O)c1cccc(C(=O)O)c1` was run?
Answer: inactive

Question: `O=C(N[C@H](CO)[C@H](O)c1ccc([N+](=O)[O-])cc1)C(Cl)Cl` was tested. Which outcome did it give?
Answer: inactive

Question: With `O=S1(=O)CCCO1` as the compound, how does the outcome read?
Answer: inactive

Question: With `CNC(C)=O` as the compound, how does the outcome read?
Answer: inactive

Question: Which outcome does the source give for `CC(C)c1nnc2ccc(-c3ocnc3-c3cc(F)ccc3F)cn12` here?
Answer: inactive

Question: `OCc1c[nH]c2ccccc12` was tested. Which outcome did it give?
Answer: inactive

Question: What about the AC50 of the same compound?
Answer: 6.46 µM (active) and 23.1 µM (active) and 38.2 µM (active)

Question: For `COCc1nnc(-c2ccc[n+]([O-])c2)n1-c1c(Cl)c(Cl)cc2[nH]c(=O)c(=O)[nH]c12`, which outcome is on record?
Answer: inactive

Question: For `CCc1ccc(O)c(C(C)(C)C)c1`, which outcome is on record?
Answer: inactive

Question: `NC(=O)N(O)[C@@H]1COc2cc(OCc3ccccc3)ccc21` was tested. Which outcome did it give?
Answer: inactive

Question: Which outcome does the source give for `OCCNCCO` here?
Answer: inactive

Question: Which outcome does the source give for `O=C(O)CO` here?
Answer: inactive

Question: How did the outcome turn out when `CCCCCCOC(=O)CC(CC(=O)OCCCCCC)(OC(=O)CCC)C(=O)OCCCCCC` was run?
Answer: inactive

Question: For `CCCCCCCCCCCCCCO`, which outcome is on record?
Answer: inactive

Question: `O=C(O)[C@H](O)[C@@H](O)C(=O)O` was tested. Which outcome did it give?
Answer: inactive

Question: `Cn1cc[nH]c1=S` was tested. Which outcome did it give?
Answer: inactive

Question: For `CCCCC(CC)C(=O)OCCOCCOCCOC(=O)C(CC)CCCC` (stereo not given), which outcome is on record?
Answer: inactive

Question: With `NNC(=O)c1ccncc1` as the compound, how does the outcome read?
Answer: inactive

Question: How did the outcome turn out when `c1ccc2ncccc2c1` was run?
Answer: inactive

Question: How did the AC50 turn out when `CCN(CC)C(=S)SSC(=S)N(CC)CC` was run?
Answer: 137 µM (active)

Question: `Cc1nc(-c2ccccn2)ncc1C(=O)Nn1cc(C)c2cc(F)ccc21` was tested. Which outcome did it give?
Answer: inactive

Question: How did the outcome turn out when `OC[C@H]1O[C@@](CO)(O[C@H]2O[C@H](CO)[C@@H](O)[C@H](O)[C@H]2O)[C@@H](O)[C@@H]1O` was run?
Answer: inactive

Question: For `C=CCc1cc(S(=O)(=O)c2ccc(O)c(CC=C)c2)ccc1O`, which AC50 is on record?
Answer: 33.4 µM (active)

Question: How did the outcome turn out when `Cc1ncc([C@@H](CCCCCCc2ccc3c(n2)NCCC3)CC(=O)O)cn1` was run?
Answer: inactive

Question: How did the outcome turn out when `CCCCCCCC/C=C\CCCCCCCC(=O)OC[C@@H](O)[C@H]1OC[C@H](O)[C@H]1O` was run?
Answer: inactive

Question: For `COc1cc(C(C)C)c2c(c1)S(=O)(=O)N(COc1cc(=O)n3cccc(OCCN4CCCCC4)c3n1)C2=O`, which AC50 is on record?
Answer: 8.11 µM (active)

Question: Which outcome does the source give for `NCC(F)(F)C(F)(F)C(F)(F)C(F)(F)F` here?
Answer: inactive

Question: How did the outcome turn out when `c1ccc2c(c1)-c1cccc3c1c-2cc1ccccc13` was run?
Answer: inactive

Question: For `FC(F)(F)COC(OCC(F)(F)F)OCC(F)(F)F`, which outcome is on record?
Answer: inactive

Question: Which AC50 does the source give for `O=C(O)c1cccc(C[C@@H]2COc3ccc(OCc4nc5cc(F)ccc5s4)cc3[C@@H]2O)c1` here?
Answer: 135 µM (active)

Question: With `CC(=O)c1ccccc1` as the compound, how does the outcome read?
Answer: inactive

Question: Which outcome does the source give for `OCc1ccccc1` here?
Answer: inactive

Question: Which outcome does the source give for `Cn1c(=O)c2[nH]cnc2n(C)c1=O` here?
Answer: inactive

Question: Which outcome does the source give for `O=C(NO)C1(NS(=O)(=O)c2ccc(Oc3ccc(F)cc3)cc2)CCOCC1` here?
Answer: inactive

Question: How did the outcome turn out when `OCC(CO)(CO)CO` was run?
Answer: inactive

Question: With `OC(CCl)CCl` as the compound, how does the outcome read?
Answer: inactive

Question: How did the outcome turn out when `OC(O)(C(F)C(O)(O)C(F)(F)F)C(F)(F)F` was run?
Answer: inactive

Question: With `CCCCCOC(C)=O` as the compound, how does the outcome read?
Answer: inactive

Question: How did the outcome turn out when `OC[C@H]1O[C@@H]2O[C@H]3[C@H](O)[C@@H](O)[C@@H](O[C@H]4[C@H](O)[C@@H](O)[C@@H](O[C@H]5[C@H](O)[C@@H](O)[C@@H](O[C@H]6[C@H](O)[C@@H](O)[C@@H](O[C@H]7[C@H](O)[C@@H](O)[C@@H](O[C@H]1[C@H](O)[C@H]2O)O[C@@H]7CO)O[C@@H]6CO)O[C@@H]5CO)O[C@@H]4CO)O[C@@H]3CO` was run?
Answer: inactive

Question: Which outcome does the source give for `CCCc1ccccc1` here?
Answer: inactive
